# Rows were chosen to be rich in hits. Some 21% of all compounds tested hit in one or more screens of this group.
# Pf growth 96h – P. falciparum growth inhibition at 96 hour, primary screen for plastid delayed-death inhibitors; P. falciparum luciferase reporter growth, 96 h; Potency, µM (doses to about 28.7 µM), for inactives: top-dose activity change, negative = inhibition, actives largely listed as inhibitors; 6.9% of 320,000 active; note: potency is the fitted concentration of half-maximal effect; % is set by controls: 0 for no effect and ±100 for the full control effect
#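 96 h incubation, 37 C, 5% CO2, of luciferase-reporter P. falciparum-infected RBCs (2% hematocrit, 0.05% parasitemia final) with test compounds; endpoint luminescence.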
# Shiga inhibitor – inhibitors of Shiga toxin in Vero cells | Vero cells, Shiga toxin protein synthesis inhibition reporter | inhibition, % at 38.7 µM | 9.2% of 290,000 active; in the data active = inhibition mostly above about 28%, no sharp cut-off; inactive = mostly below about 43%; note: 0% is about no effect
# NS1 inh – inhibitors of influenza NS1 protein function; Potency, µM (series often up to 46.1 µM), without a hit: at the top dose activity, positive = more growth; 0.4% of 270,000 active; calls by dose curve; note: potency is the fitted concentration of half-maximal effect; actives are rising curves; nearly all actives have a fitted effect of over 50% in size
#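 S. cerevisiae expressing influenza A NS1, grown in glucose, washed, then diluted 1:100 into pH 6.0 -URA galactose medium with 23 nl compound. Growth recovery read as OD600; NS1-free strain serves as control.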
# CHX counter – affects cycloheximide protein synthesis inhibition readout, counter-screen; 12% of 300,000 active; AID 2314; max response, %; cell reporter, cycloheximide protein synthesis inhibition counterscreen; in the data active = max response mostly above about 13%, no sharp cut-off; inactive = mostly below about 14%; note: read at 38.3 µM for the half of the compounds with a filed dose; 0% is about no effect
# Sm TGR block – inhibitors of Schistosoma mansoni thioredoxin glutathione reductase; 3% of 360,000 active; AID 485364; Potency, µM (doses to about 114 µM), inactives show top-dose activity change, negative = inhibition, most hits filed as inhibitors; Q962Y6; purified TGR, DTNB reduction, TNB absorbance 405 nm; note: potency is the fitted concentration of half-maximal effect; % is set by controls: 0 for no effect and ±100 for the full control effect; nearly all actives have a fitted effect of over 60% in size
#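 TGR 20 nM + NADPH 100 uM (dispensed conc.), cpd preinc 15 min RT; start with NADPH (500 uM addition) then DTNB (15 mM addition). Kinetic TNB absorbance, 405 nm filter. Four-parameter Hill fit across titration.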
# Pf growth 48h – inhibits P. falciparum growth in the first generation, 48 h; AID 504832; P. falciparum luciferase growth in erythrocytes, 48 h; 5.9% of 310,000 active; Potency, µM (highest dose often 28.7 µM), for the others: at the top dose activity change, negative = inhibition, usual class: inhibitors; note: potency is the fitted concentration of half-maximal effect; % is set by controls: 0 for no effect and ±100 for the full control effect
#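 Luciferase-expressing P. falciparum in infected erythrocytes (2% hematocrit, 0.1% parasitemia final) in RPMI 1640/0.5% Albumax were exposed to compound for 48 hours at 37 C, 5% CO2; growth read as luminescence.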
# Starred values were filed as active, the others as inactive; ? = inconclusive; . = no result shown; ! = repeats disagree; [ ] = dose if it differs, or a comment. Unless noted, calls come from the whole dose curve; as a rule, active = well fitted curve in the direction sought with a large enough effect; inconclusive = small, poorly fitted or top-dose-only effect, or another doubt; inactive = no such curve, though single readings can be large; an effect the other way counts as inactive or inconclusive.
SMILES,Pf growth 96h,Shiga inhibitor,NS1 inh,CHX counter,Sm TGR block,Pf growth 48h
CC(=O)c1cccc(NC(=O)c2ccoc2C)c1,-4.0%,25.4,-5.9%,6.9,.,24.4%
Cc1noc(C)c1S(=O)(=O)N1CCN(S(=O)(=O)c2ccccc2C#N)CC1,-25.1%,6.0,12.6%,-3.2,-0.8%,-17.7%
COc1ccc(/C=C/c2ccc3cccc(O)c3n2)c(OC)c1OC,-14.9%,113.1*,-76.9%,39.0*,0.7%,2.5%[0.00184 µM]
COc1ccccc1N1CCN(CC(=O)c2ccc3ccn(C(C)=O)c3c2)CC1,170.6%,-3.3,1.6%,-1.9,25.1µM*,.
FC(F)(F)c1cccc(-c2nc3nc(Cl)c(Cl)nc3[nH]2)c1,-99.3%,102.2*,-41.4%,50.3*,4.3%,28.0%
O=C(O)CCc1ccc(-c2ccccc2)n1NC(=O)c1ccco1,-0.6%,-9.1,3.6%,7.3,?,-7.7%
COc1ccccc1NS(=O)(=O)c1cc(N)ccc1N1CCCCC1,-12.4%,-2.0,10.5%,1.0,.,14.7µM*
COc1ccccc1NS(=O)(=O)c1cccc(NC(=O)c2[nH]c(C)c(C(C)=O)c2C)c1,?,-4.9,-19.4%,-2.1,8.2%,?
CCCn1c(N)c(C(c2ccc(OC)cc2)N2CCN(c3ccccc3)CC2)c(=O)[nH]c1=O (stereo not drawn),?,-1.9,7.0%,8.2,2µM*,.
O=C(c1[nH]ncc1-c1ccccc1)C1CO1 (stereo not drawn),?,-4.4,1.1%,-0.8,?,?
O=C(c1ccc(NS(=O)(=O)c2ccc(F)cc2)cc1)N1CCC1,-4.8%,.,.,.,-10.8%,18.3%
Cc1ccc(Cl)cc1NC(=O)N(C)CCO,60.4%,0.7,0.3%,-3.0,3.3%,6.6%
CN(C)CCCNC(=O)C(=O)NCC(c1cccs1)S(=O)(=O)c1ccc(F)cc1 (stereo not drawn),12.1%,.,.,.,-15.2%,2.9%
O=C(O)CCCSc1nccn1-c1ccccc1,10.5%,-11.3,1.2%,12.6,1.1%,-5.4%
N#Cc1ccccc1NC(=O)CSc1nccn1CCc1ccccc1,-22.3%,78.2*,-13.6%,37.4*,-7.4%,46.7%
O=C1[C@H]2CCCC[C@H]2C(=O)N1CCCCN1CCN(c2nsc3ccccc23)CC1,12µM*,.,.,.,.,?
CC(=O)Nc1c(NCC(C)C)c2ccccc2oc1=O,?,-9.4,-11.7%,-1.2,11.2%,?
O=C(Cn1c(-c2cccs2)cc2ccccc21)N1CCN(c2ccc(F)cc2)CC1,.,.,.,.,4.6%,.
Cc1ccc2c(c1)N(C)/C(=C/c1cccc[n+]1C)S2,0.465µM*,5.8,-5.5%,-1.9,-18.3%,5.3%[0.00184 µM]
CCOc1ccc(N2C(=O)Nc3ccc(Br)cc3C2(O)C(=O)NCCN(C)C)cc1 (stereo not drawn),1.85µM*,1.8,-3.3%,-1.8,-27.5%,-7.6%
Cc1ccc(N(CC(=O)N2CCN(c3ccc(Cl)cc3)CC2)S(=O)(=O)c2c(C)noc2C)cc1,.,.,.,.,-4.9%,.
CCOC(CNc1cc(C)nc2c(-c3ccccc3OC)c(C)nn12)OCC,6.5%,-7.8,-0.9%,-2.8,-10.2%,2.6%[0.00184 µM]
CCc1cccc(NC(=O)C(Cc2ccccc2)NS(=O)(=O)c2cccs2)c1 (stereo not drawn),.,.,.,.,8.7%,.
CCOC(=O)COc1cc(N)c(Cl)cc1Cl,30.7%,14.9,.,27.0*,4.4%,-28.2%
CCN1CCc2nc(NC(=O)c3ccc4c(c3)OCCO4)sc2C1,96.1%,97.9*,4.2%,32.9*,-5.6%,140.4%
Cc1ccc(C)c(S(=O)(=O)N2CCN(c3nc(CN4CCOCC4)nc4sc(C)c(C)c34)CC2)c1,11.7µM*,.,.,.,-9.4%,11.7µM*

# Assay outcomes: PubChem BioAssay, National Center for Advancing Translational Sciences (NCATS)
